CXXC DNA block: blocks binding of human MLL CXXC domain to DNA. Q03164. 290,000 tested, 0.037% active. AID 2662. Potency, µM (top dose mostly 115 µM), for inactives: at the highest dose activity change, negative = inhibition, usual class: inhibitors. MLL-CXXC / FITC-HOXA9 DNA fluorescence polarization; active means well fitted inhibition curve with a large enough effect in the polarisation, with a control signal flat, not every such curve was filed as active; inconclusive means small, poorly fitted or top-dose-only effect, or effect the other way, or a change in a side signal; inactive means no such curve, though single readings can be large or run the other way; the % refers to the polarisation; further: potency means the concentration at half of the fitted maximal effect
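Fluorescence polarization: 7 uM MLL-CXXC (stock) preincubated 5 min with compounds, then 50 nM fluorescein-HOX-A9 DNA (stock) added; 30 min ambient. Buffer 50 mM Tris-HCl pH 7.5, 50 mM NaCl, 1 mM DTT, 0.05% BSA.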
ASM inhibitor: human S-ASM enzyme inhibition; P17405; placental ASM, HMU-PC fluorogenic substrate, 60 min; Potency, µM (doses to about 57.5 µM), without a hit: at the top dose activity change, negative = inhibition, usual class: inhibitors; 340,000 tested, 0.006% active; AID 504937; further: potency means the concentration at half of the fitted maximal effect
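Fluorescence read-out (Ex 386 nm, Em 447 nm) after stopping the reaction at pH 10. Enzyme: ASM from human placenta; substrate HMU-PC0, 9 uM final; 60 min, 37 °C. Compound preincubation 10 min, ambient temperature.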
GALK inhibitor: galactokinase (human) inhibition. P51570. Purified GALK, Kinase-Glo residual ATP luminescence. Potency, µM (series often up to 57.5 µM), inactives show at the top dose activity change, negative = inhibition, actives largely listed as inhibitors. 270,000 tested, 0.007% active. AID 1868; further: potency means the concentration at half of the fitted maximal effect; on the % scale 0 is the no-effect control and ±100 the full control effect
Target sequence (P51570 whole entry, looked up): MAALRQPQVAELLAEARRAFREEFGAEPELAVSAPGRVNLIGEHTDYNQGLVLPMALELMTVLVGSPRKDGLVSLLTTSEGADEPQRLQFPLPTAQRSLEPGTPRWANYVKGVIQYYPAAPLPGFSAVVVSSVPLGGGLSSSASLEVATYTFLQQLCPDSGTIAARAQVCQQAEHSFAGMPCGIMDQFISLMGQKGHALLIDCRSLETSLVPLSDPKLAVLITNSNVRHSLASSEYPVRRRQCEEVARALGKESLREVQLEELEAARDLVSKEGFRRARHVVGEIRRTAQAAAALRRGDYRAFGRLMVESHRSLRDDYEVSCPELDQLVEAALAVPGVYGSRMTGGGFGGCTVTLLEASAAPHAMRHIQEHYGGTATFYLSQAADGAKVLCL
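Kinase-Glo Plus luminescence measured ATP left after a 1 h room-temperature reaction. The reaction used 5 nM GALK, 100 uM galactose and 35 uM ATP at pH 8.0 (20 mM HEPES, 5 mM MgCl2, 60 mM NaCl, 1 mM DTT, 0.01% BSA).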
Menin-MLL TR inh: menin-MLL binding inhibition, Texas Red mutant peptide | Menin + Texas Red MLL mutant peptide, fluorescence polarization | Potency, µM (doses to about 61.6 µM), for inactives: top-dose FP activity change, negative = inhibition, hits mostly inhibitors | 270,000 tested, 0.23% active | AID 1768; active means well fitted inhibition curve with a large enough effect in the polarisation, with a control signal flat, not every such curve was filed as active; inconclusive means small, poorly fitted or top-dose-only effect, or effect the other way, or a change in a side signal; inactive means no such curve, though single readings can be large or run the other way; the % refers to the polarisation; further: potency means the concentration at half of the fitted maximal effect; % of control where 0% means no effect
Menin MLL FP FL: menin-MLL binding inhibition, fluorescein peptide; Fluorescence polarization, fluorescein-MLL peptide displacement from menin; FP activity change, % at 61.4 µM; 290,000 tested, under 10 active; AID 1766; active means well fitted curve in the direction sought with a large enough effect in the polarisation, not every such curve was filed as active; inconclusive means small, poorly fitted or top-dose-only effect, or effect the other way, or a change in a side signal; inactive means no such curve, though single readings can be large or run the other way; the % refers to the polarisation; further: % of control where 0% means no effect
MLL CXXC Fl: MLL CXXC-DNA interaction inhibition, fluorescein FP; MLL CXXC-DNA binding, fluorescein FP; shares compounds with CXXC DNA block; 200 tested, 70% active; Potency, µM (highest dose often 345 µM), inactives show at the highest dose activity change, negative = inhibition, most hits filed as inhibitors; further: potency means the concentration at half of the fitted maximal effect; nearly all actives have a fitted effect of over 80% in size
MLL CXXC FP-TR: inhibitors of human MLL CXXC domain-DNA interaction, Texas Red format; 200 tested, 40% active; Potency, µM (titrated, usually from 345 µM), without a hit: top-dose activity change, negative = inhibition, hits mostly inhibitors; MLL CXXC-DNA binding, Texas Red fluorescence polarization; AID 624161; shares compounds with CXXC DNA block; further: potency means the concentration at half of the fitted maximal effect; on the % scale 0 is the no-effect control and ±100 the full control effect; nearly all actives have a fitted effect of over 75% in size
MLL CXXC HTRF: disrupts human MLL CXXC domain binding to DNA by HTRF. AID 624162. MLL CXXC-DNA binding, HTRF, biochemical. 210 tested, 30% active. shares compounds with CXXC DNA block. Potency, µM (top dose mostly 172 µM), without a hit: top-dose activity change, negative = inhibition, hits mostly inhibitors; further: on the % scale 0 is the no-effect control and ±100 the full control effect; nearly all actives have a fitted effect of over 80% in size
* = called active by the depositor; i = inactive; ? = inconclusive; . = no result shown; ! = not confirmed by another sample; [ ] = remark or other dose. Shown is part of a subset that was picked to be rich in hits. Unless noted, the call rests on the fitted dose curve; in most records, active means well fitted curve in the direction sought with a large enough effect; inconclusive means small, poorly fitted or top-dose-only effect, or another doubt; inactive means no such curve, though single readings can be large; an effect the other way counts as inactive or inconclusive.

SMILES | CXXC DNA block | ASM inhibitor | GALK inhibitor | Menin-MLL TR inh | Menin MLL FP FL | others
N#Cc1ccc(-c2csc(NC(=O)c3ccc(S(=O)(=O)N4CCc5ccccc5C4)cc3)n2)cc1 | -2.6% | -2.5% | -0.5% | 11.2µM* | 10.4
COCCNc1ncnc2ccc(-c3ccc(C(=O)N(C)C)cc3)cc12 | . | . | . | -27.8% | 1.0
COc1ccc2cc3cc(C(=O)NCCCN4CCOCC4)oc3nc2c1 | -9.3% | i | 0.7% | 28.2µM* | 3.0
CC(C)[N+]1(C)[C@@H]2CC[C@H]1CC(OC(=O)[C@@H](CO)c1ccccc1)C2 (stereo not given in full) | . | . | . | 3.3%[24.8 µM] | ?
COc1ccc(OC)c(C(=O)C(=O)c2cc(OC)ccc2OC)c1 | . | -2.9% | . | . | .
O=C(C=Cc1cccs1)c1ccccc1 | . | -2.2% | . | . | .
O=C(Nc1ccccc1-c1nc2ccccc2[nH]1)c1ccc(S(=O)(=O)N2CCCCC2)cc1 | 30.4% | -2.2% | . | 10µM* | 3.7
CC(=O)O[C@@]12CO[C@@H]1C[C@H](O)[C@@]1(C)C(=O)[C@H](O)C3=C(C)[C@@H](OC(=O)C(O)[C@@H](NC(=O)OC(C)(C)C)c4ccccc4)C[C@@](O)([C@@H](OC(=O)c4ccccc4)[C@H]21)C3(C)C (stereo not given in full) | 9.7% | . | . | -9.2% | 3.1
N#Cc1ccc(-c2csc(NC(=O)c3ccc(N4C(=O)CCC4=O)cc3)n2)cc1 | ? | 11.6% | 1.5% | . | -1.6
O=c1cnc2cncnc2n1Cc1ccccc1Cl | . | . | . | 6.9% | 19.1
CC1CCCCN1S(=O)(=O)c1ccc(C(=O)Nc2ccccc2-c2nc3ccccc3[nH]2)cc1 (stereo not given) | 22.2% | 52.3% | 0.1% | . | .
COc1ccc(OC)c(-c2nnc3n2N=C(c2c(OC)cccc2OC)CS3)c1 | . | . | . | -15.0% | 2.2
COc1ccc2oc(-c3ccc(O)cc3)cc(=O)c2c1 | . | . | . | 33.2% | ?
CSCC[C@H](NC(=O)[C@H](CO)NC(=O)[C@H](Cc1ccc(O)cc1)NC(=O)[C@@H](N)CO)C(=O)N[C@@H](CCC(=O)O)C(=O)N[C@@H](Cc1cnc[nH]1)C(=O)N[C@@H](Cc1ccccc1)C(=O)N[C@@H](CCCNC(=N)N)C(=O)N[C@@H](Cc1c[nH]c2ccccc12)C(=O)NCC(=O)N[C@@H](CCCCN)C(=O)N1CCC[C@H]1C(=O)N[C@H](C(=O)NCC(=O)N[C@@H](CCCCN)C(=O)N[C@@H](CCCCN)C(=O)N[C@@H](CCCNC(=N)N)C(=O)N[C@@H](CCCNC(=N)N)C(=O)N1CCC[C@H]1C(=O)N[C@H](C(=O)N[C@@H](CCCCN)C(=O)N[C@H](C(=O)N[C@@H](Cc1ccc(O)cc1)C(=O)N1CCC[C@H]1C(=O)N[C@@H](CC(N)=O)C(=O)NCC(=O)N[C@@H](C)C(=O)N[C@@H](CCC(=O)O)C(=O)N[C@@H](CC(=O)O)C(=O)N[C@@H](CCC(=O)O)C(=O)N[C@@H](CO)C(=O)N[C@@H](C)C(=O)N[C@@H](CCC(=O)O)C(=O)N[C@@H](C)C(=O)N[C@@H](Cc1ccccc1)C(=O)N1CCC[C@H]1C(=O)N[C@@H](CC(C)C)C(=O)N[C@@H](CCC(=O)O)C(=O)N[C@@H](Cc1ccccc1)C(=O)O)C(C)C)C(C)C)C(C)C | . | . | . | -29.9% | -14.9
CC1(C)Cc2c(c(-c3ccco3)[nH]c(=O)c2C#N)CS1 | -1.9% | 35.3% | 0.5% | 25.1µM* | ?
CCOC(=O)c1ccc(N2C(=O)c3n[nH]c(-c4ccco4)c3C2c2cccc([N+](=O)[O-])c2)cc1 (stereo not given) | 15.8% | 28.2µM* | -0.9% | -4.9% | 5.2
O=C(Nc1ccc(OC(=O)c2ccccc2)c(-c2nc3ccccc3s2)c1)c1ccccc1 | 51.3% | -2.5% | . | 17.8µM* | 1.6
O=c1[nH]ncc2c3ccccc3n(Cc3cccc(Cl)c3)c12 | ? | 31.6µM* | 4.0% | -15.0% | ?
COC(=O)c1ccc(NC(=S)NC(=O)c2cc(-c3ccccc3)nc3ccccc23)cc1 | 19.3% | -13.2% | -2.5% | 12.6µM* | 1.3
O=S(=O)(Nc1ccc(-c2nc3cccnc3s2)cc1)c1ccc(Cl)s1 | 5.7% | i | -1.2% | ? | -1.5
CCCCCCOC(=O)C[N+](C)(C)CCOC1CC2CCC1(C)C2(C)C (stereo not given) | 3.4% | -3.4% | 1.1% | 15.8µM* | -3.8
O=C(CC1SC(=NCCc2ccccc2)N(/N=C/c2cccs2)C1=O)Nc1ccc(Cl)cc1 (stereo not given) | 18.5% | -7.6% | -0.2% | 39.8µM* | 3.6
O=C(NCCCO)c1ccc2nc(-c3ccco3)c(-c3ccco3)nc2c1 | -28.4% | 261.5% | -2.0% | ? | -17.4
CO[C@H](C(=O)[C@@H](O)[C@@H](C)O)C1Cc2cc3cc(O[C@H]4C[C@@H](O[C@H]5C[C@@H](O)[C@H](O)[C@@H](C)O5)[C@@H](O)[C@@H](C)O4)c(C)c(O)c3c(O)c2C(=O)[C@H]1O[C@H]1C[C@@H](O[C@H]2C[C@@H](O[C@H]3C[C@](C)(O)[C@H](O)[C@@H](C)O3)[C@H](O)[C@@H](C)O2)[C@H](O)[C@@H](C)O1 (stereo not given in full) | 39.8µM* | . | . | -8.4% | ? | MLL CXXC Fl=25.9%;MLL CXXC FP-TR=17.4%;MLL CXXC HTRF=83.0%
COC(C(=O)C(O)C(C)O)C1Cc2cc3cc(OC4CC(OC5CC(O)C(O)C(C)O5)C(O)C(C)O4)c(C)c(O)c3c(O)c2C(=O)C1OC1CC(OC2CC(OC3CC(C)(O)C(O)C(C)O3)C(O)C(C)O2)C(O)C(C)O1 (stereo not given) | ? | . | . | -6.3% | ? | MLL CXXC HTRF=72.1%
SMILES | CXXC DNA block | ASM inhibitor | GALK inhibitor | Menin-MLL TR inh | Menin MLL FP FL | others
O=c1c2c([nH]n1-c1ccccc1)CCCC2 | -4.5% | 1.7% | -0.1% | ? | -10.1
CC1(C)CC(=O)C(C(C2=C(O)CC(C)(C)CC2=O)c2ccc(O)c([N+](=O)[O-])c2)=C(O)C1 | 28.2µM* | 2.2% | -4.4% | 10.4% | -1.7 | MLL CXXC Fl=17.9µM*;MLL CXXC FP-TR=63.3µM*;MLL CXXC HTRF=7.69µM*
CC1=CC(C#N)(C#N)C(C#N)(C#N)C(c2ccccc2)N1 (stereo not given) | 39.8µM* | . | 0.7% | -7.3% | ?
COc1cc(/C=N/NC(=O)C2c3ccccc3Oc3ccccc32)ccc1O | 7.1% | 147.7% | 3.9% | 2.82µM* | 1.7
O=c1cnc2cncnc2n1Cc1ccc(F)cc1 | . | . | . | -0.2% | 19.6
FC(F)Sc1ccc(NC(=S)NC(c2ccccc2)c2ccccc2)cc1 | 7.0% | -1.8% | 4.0% | 15.8µM* | -0.9
COCCn1c(=O)c(-c2ccc(OC)cc2)nc2cnc(N3CCN(C)CC3)nc21 | . | . | . | -14.1% | -7.1
O=C(N/N=C\C=C\c1ccc2c(c1)OCO2)C1COc2cc3ccccc3cc2O1 (stereo not given) | -3.4% | ? | 1.1% | 20µM* | 5.0
CC(=O)Nc1ccc(-c2cc(-c3ccc(NC(C)=O)cc3)nc(-c3ccccc3)n2)cc1 | 10.7% | 30.7% | . | 6.31µM* | 5.6
CCOC(=O)c1c(C)oc2c1c(C=NCC1CCCO1)c(O)c1ccccc12 (stereo not given) | -5.3% | -3.9% | -3.1% | ? | 6.9
COC1(OC)N=C(N)C2(C#N)C(c3ccccc3)NC(C)=CC12C#N (stereo not given) | 14.0% | 59.4% | -1.7% | -13.1% | -4.6
CCSC[C@H](NC(=O)[C@H](C)N)C(=O)N[C@@H](CC(=O)O)C(=O)N[C@H](C(=O)N[C@@H](C)C(=O)N[C@H](C(=O)N[C@@H](CSCC)C(=O)N[C@H](C(=O)N[C@H](C(=O)N[C@@H](Cc1cnc[nH]1)C(=O)N[C@@H](CCCNC(=N)N)C(=O)N[C@@H](CC(C)C)C(=O)N[C@@H](C)C(=O)NCC(=O)N[C@@H](CC(C)C)C(=O)N[C@@H](CC(C)C)C(=O)N[C@@H](CO)C(=O)N[C@@H](CCCNC(=N)N)C(=O)N[C@@H](CO)C(=O)NCC(=O)NCC(=O)N[C@H](C(=O)N[C@H](C(=O)N[C@@H](CCCCN)C(=O)N[C@@H](CC(N)=O)C(=O)N[C@@H](CC(N)=O)C(=O)N[C@@H](Cc1ccccc1)C(=O)N[C@H](C(=O)N1CCC[C@H]1C(=O)N[C@H](C(=O)N[C@@H](CC(N)=O)C(=O)N[C@H](C(=O)NCC(=O)N[C@@H](CO)C(=O)N[C@@H](CCCCN)C(=O)N[C@@H](C)C(=O)N[C@@H](Cc1ccccc1)C(N)=O)C(C)C)[C@@H](C)O)C(C)C)C(C)C)C(C)C)[C@@H](C)O)C(C)C)[C@@H](C)O)[C@@H](C)O | . | . | . | 2.9% | 4.4
Cc1c(C(=O)Nc2cccc(C(F)(F)F)c2)oc2ccc(S(=O)(=O)N3CCOCC3)cc12 | -24.6% | 22.4µM* | 2.3% | 1.5% | 4.1

Screening results (PubChem BioAssay)
